Screening results deposited in PubChem by several laboratories.
Sampled rows, rich in hits. Any-hit rate of the full collection: about 4.2%.
S1P4 ag: activates the human S1P4 receptor | S1P4-expressing cell line, agonist reporter assay | activation, % at 4.98 µM | hit rate 0.35% among 220,000 | AID 1509; in the data active means activation above about 11%;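 further: 0% = DMSO vehicle and 100% = reference agonist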
Target sequence (O95977 whole entry, looked up): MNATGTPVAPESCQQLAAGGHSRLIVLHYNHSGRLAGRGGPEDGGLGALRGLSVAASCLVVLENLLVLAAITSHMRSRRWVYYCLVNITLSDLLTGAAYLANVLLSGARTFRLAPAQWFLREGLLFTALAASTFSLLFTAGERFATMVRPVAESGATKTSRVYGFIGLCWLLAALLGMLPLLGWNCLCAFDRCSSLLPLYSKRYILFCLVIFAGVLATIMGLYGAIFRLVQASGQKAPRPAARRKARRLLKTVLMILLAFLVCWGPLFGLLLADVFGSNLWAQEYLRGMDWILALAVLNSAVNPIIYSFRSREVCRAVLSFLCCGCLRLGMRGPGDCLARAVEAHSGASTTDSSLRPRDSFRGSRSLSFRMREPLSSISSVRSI
Hsp70 activator: Hsp70 transcriptional activation, primary screen; HeLa Hsp70 promoter luciferase reporter, luminescence; scaled: vehicle 0, proteasome-inhibitor control 100%; activation, % at 10 µM; hit rate 0.04% among 200,000;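 active means activation above the mean across all tested compounds plus 3 SD, cutoff set per campaign, cut at about 5.5% in these data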;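 further: 100% = MG132 at 30 µM as the positive control and 0% = DMSO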
CHOP inh: CHOP inhibition in unfolded protein response; hit rate 3.8% among 220,000; inhibition, % at 10 µM; CHO-K1 CHOP-promoter luciferase, tunicamycin-induced, 15-18 h;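 active means compounds that reduced the stress-induced luciferase reporter signal by more than about 70% of percent inhibition, limit read from the data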;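 further: 0% = tunicamycin plus vehicle and 100% = wells without tunicamycin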
S1P4 antagonist: blocks the human S1P4 receptor; S1P4-expressing cells, antagonist mode, reporter read-out; inhibition, % at 4.98 µM; hit rate 0.26% among 220,000; in the data active means inhibition above about 29%;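 further: 0% = wells stimulated with agonist and 100% = vehicle wells without agonist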
CHOP inh conf: confirmation of CHOP induction inhibitors. AID 504437. inhibition, % at 10 µM. CHO-CHOP promoter luciferase reporter, tunicamycin-induced, luminescence. shares compounds with CHOP inh. hit rate 45% among 2,100;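 active means mean of three repeat readings of reporter signal inhibition above a set limit, cut at about 70% in these data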;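 further: 0% = tunicamycin plus vehicle and 100% = wells lacking tunicamycin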
* = called active by the depositor; / = no result shown.

SMILES	S1P4 ag	Hsp70 activator	CHOP inh	S1P4 antagonist	CHOP inh conf
COc1cccc(OC)c1C(=O)NC(C)C12CC3CC(CC(C3)C1)C2 (stereo unspecified)	0	0	16	1	/
CCN(CCO)c1ncnc2c1sc1nc(CC(C)C)c3c(c12)CC(C)(C)OC3	-2	0	106*	-21	92*
CCCCn1c(/N=C/c2c[nH]c3ccccc23)nc2ccccc21	-2	0	111*	8	117*
O=c1cc(-c2ccc(O)cc2)oc2ccc(O)cc12	0	0	13	1	/
CCCCCCOC(=O)Nc1ccc(S(=O)(=O)Nc2cccc([N+](=O)[O-])c2)cc1	1	0	106*	-10	110*
CCOc1ccc(-c2nc(CSCC(=O)NCc3ccco3)c(C)o2)cc1	0	0	106*	-13	118*
CC(=O)NC(=S)NNC(=O)C(c1ccccc1)c1ccccc1	-2	0	41	3	/
O=C1C(Cl)=C(N2CCCCC2)C(=O)C(Cl)=C1c1cnc(N2CCCCC2)s1	1	0	/	2	95*
Clc1nc2c(-c3ccccc3)nnn2c2ccccc12	0	/	101*	7	-80
CC(C)(C)SCCNC(=O)CSc1ccccc1	2	0	/	-15	/
CC(NCc1ccc(OCc2ccc(Cl)cc2)cc1)C(O)c1ccccc1 (stereo unspecified)	0	0	105*	2	18
CCC(C)(C)NC(=O)C(c1cccn1C)N(Cc1ccc(OC)cc1)C(=O)Cn1nnc2ccccc21 (stereo unspecified)	-1	0	103*	-1	59
COC(=O)C(Cc1cnc(Cl)s1)(C(=O)OC)c1ccc(C(F)(F)F)cc1[N+](=O)[O-]	3	1	98*	-4	24
O=C(O)c1c[nH]c2ccc(F)cc2c1=O	-2	0	13	-4	/
CCOCCc1nnc(NC(=O)Cc2ccc(Br)cc2)s1	0	0	1	-11	/
COC(=O)c1ccc(Nc2cc(C)nc3ccc(C)cc23)cc1	1	/	-21	4	/
CCCn1c(=O)c(C(=O)NNS(=O)(=O)c2ccc(Cl)cc2)c(O)c2ccccc21	-2	0	107*	-14	-10
O=C(O)c1ccccc1OC(=O)C12CC3CC(CC(C3)C1)C2	2	0	0	4	/
CCOC(=O)c1ccc(NC(=S)N2CCN(c3ccc(N4CCOCC4)nn3)CC2)cc1	1	0	40	-7	/
Cc1cc(C(=O)COC(=O)c2ccc[nH]c2=O)c(C)n1C1CC1	1	0	3	4	/
COc1ccc2[nH]c(=O)c(CN(C3CCCCC3)C(c3nnnn3Cc3ccco3)C(C)C)cc2c1 (stereo unspecified)	0	1	102*	6	52
O=C1COCCOCCOCC(=O)NCCN1	2	0	8	-42	/
COc1ccc(C)cc1N1C(=N)/C(=C2/Nc3ccccc3S2)C(c2ccccc2)C1=O (stereo unspecified)	-1	0	98*	-4	-15
COc1ccc(OCc2n(CC(=O)OC3CC(C)CCC3C(C)C)c3ccccc3[n+]2C)cc1 (stereo unspecified)	-1	/	97*	19	95*
CN(C)c1ccc(/C=N/Nc2ccc(-n3ccnc3)nn2)cc1	1	0	28	-13	/
SMILES	S1P4 ag	Hsp70 activator	CHOP inh	S1P4 antagonist	CHOP inh conf
Cc1cccc(C(=O)NC(=S)NNC(=O)c2ccc(Cl)cc2)c1	1	0	107*	-2	53
O=C(/C=C/c1cccc(C(F)(F)F)c1)Nc1cccc(C(F)(F)F)c1	0	0	97*	-18	100*
COc1cccc(NC(=O)c2cc3c(=O)n4ccccc4nc3n(CC(C)C)c2=N)c1	2	0	12	8	/
CCCCn1c(=O)[nH]c(=O)c2c1nc(-c1ccc(OCCC)c(OCC)c1)n2C	0	/	101*	-6	91*
COc1ccc(C(=O)NNC(=O)c2ccccn2)cc1	-2	-1	104*	-19	124*
CC(CNC(=S)Nc1cc(F)cc(F)c1)CSc1ccc(Cl)cc1 (stereo unspecified)	3	0	97*	2	86*
O=[N+]([O-])c1cccnc1N1CCC(c2cc(-c3cccc(C(F)(F)F)c3)n[nH]2)CC1	-1	0	103*	13	48
C/C(=N\NC(=O)COc1ccc(C(C)(C)C)cc1)c1ccc(N2CCOCC2)cc1	1	0	101*	-13	92*
COc1ccccc1NC(=O)N1CCCC1C(=O)NCC1CCCO1 (stereo unspecified)	-1	0	-6	7	/
COc1cc(C(=O)NCC(=O)N/N=C/c2cccs2)cc(OC)c1OC	0	0	-4	-11	/
O=c1[nH]c(/C(Cl)=C/c2cccc(C(F)(F)F)c2)nc2cc(Cl)ccc12	0	0	29	3	/
COc1ccc(C)cc1NC(=O)c1ccc2c(c1)OCO2	0	0	-12	-13	/
CC1CCCN(S(=O)(=O)c2ccc(C(=O)Nc3nnc(-c4ccccn4)o3)cc2)C1 (stereo unspecified)	1	0	5	-23	/
COC(=O)CC1C(=O)NCCN1C(=O)CSc1nc2ccc([N+](=O)[O-])cc2s1 (stereo unspecified)	0	0	5	-11	/
C(=N\Nc1ncnc2sc3c(c12)CCC3)/c1cccs1	1	0	102*	-5	73*
C/C(=N\Nc1ccc([N+](=O)[O-])cc1)c1ccc2c(c1)OCO2	0	1	35	-7	/
COc1ccc(C2=NN(c3ccccc3)C(c3cn(CCC(=O)O)nc3-c3ccccc3)C2)cc1 (stereo unspecified)	1	0	96*	-13	13
CN1CCN(c2ccc(C(=O)c3cn(-c4ccc(F)c(Cl)c4)nn3)cc2)CC1	0	0	-50	-16	/
Cc1ccc(/C=C2\SC(=S)N(CCCC(=O)Nc3ccc(O)cc3)C2=O)cc1	2	/	100*	3	114*
O=C1ON=C(c2ccccc2)/C1=C/c1ccco1	-2	0	104*	0	-80
COc1cc(OC)cc(C(=O)NC(=S)NNC(=O)Cc2cccs2)c1	1	0	21	-3	/
COc1ccccc1CC(=O)NCC1CCCO1 (stereo unspecified)	/	/	-17	/	/
O=[N+]([O-])c1cc(-c2ncccn2)c([N+](=O)[O-])s1	-1	0	109*	25	-112
O=[N+]([O-])c1ccc(-c2nc(C(Cl)Cl)c3ccccc3n2)cc1	0	/	105*	-3	124*
CCCCCCCCCCCCCCCC[n+]1cccc(C(=O)N(CC)CC)c1	1	0	108*	2	115*
COc1cc(/C=C(/C#N)c2nc3ccccc3c(=O)[nH]2)ccc1O	0	0	102*	-28	112*
